Results as given in the supplement of paper PMC6555819.

System: LXRa homodimer (NR concentration 270 nM)
Experiment: PBM binding z-score (relative to random genomic background probes); higher = stronger binding; sequences stand for … in GC…GCGATTGACAGCGTAGAATGAAGG
Summary of the method: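 Each nuclear receptor dimer, without ligand, was incubated for 1 h on custom Agilent 4×180K protein-binding microarrays. Binding was detected with antibodies against each partner (one per run), and scanned fluorescence was regression-normalized. The binding z-scores are referenced to random human genomic background probes.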

Row | Sequence | PBM binding z-score
1 | TCATATAGGCAAAAGGTGAAAGTCGGTGTGGTAA | -0.253
2 | ATATGTAGGTTAGCTGGGGTCATTCAGACTAGGC | 3.02
3 | GCAACGAGGGCAAAGTTGATAGCATCTGTCGACG | -0.469
4 | CCTTACGGGTCGCTCCAGGTTATAGCATCGGAGT | -0.172
5 | ATGTCTAGGTAAGACTCAGTTCAGTGAAGAACGC | 0.049
6 | GATTCAGGGTCAAGGCCAGAGTACGCGTATTGAT | 0.175
7 | CGTCAAAGCTCAAGGTAACGTAACAGAAAGCAGC | -0.372
8 | CCTATTAGTTGACCACAAGGGCAACCGAAGCTCG | 0.493
9 | ATATGTAGCTTAGCTGGGGTCATTCAGACTAGGC | 1.49
10 | CTACCAAGGTGAACAAGCTCGTTGATTACTATTC | -0.188
11 | CTCGAAAGGTCGTGCTCAGGTGACTATACCAAAC | 0.561
12 | CGAACTAGGTCAAGAACAGTGAATCTCCGCACGC | 0.155
13 | ACTATTAGGTGACTTAGGGCAACCGATACGACGC | 0.428
14 | TAGCCTAGGTCAAGGGCCAGTATACCACGCGAAC | 0.0881
15 | ACTTACGGGTCAACGAGGTTATTGCACGCGTATA | 1.72
16 | CGTCAAAGTTCAAGGTAACGTTACAGAAAGCAGC | 3.04
17 | CAATCTAGGTCACCGGAAGGTCAAAGTCCGCATG | 6.06
18 | CCGAGTGGGGCAAAGGTTACCATACTCAGTACGA | 0.144
19 | AATAGAGGGTCACTAGGCCAGAGTAGGTACGAAT | 0.324
20 | ACCTCTAGGTAACCAAGTTCAGTGAATGCCGAAC | 0.553
21 | CGTCAAAGTTCAAGGTAACGTGACAGAAAGCAGC | 2.53
22 | TCTCGGAGGACACGAAGGTCAGAGCTTTCCAGAG | -0.0274
